From PubChem BioAssay AID1851 (National Center for Advancing Translational Sciences (NCATS), 2009)
The whole screen tested about 16,000 compounds, of which about 5,100 (32%) were called active. Roughly 25% stayed inconclusive and do not appear here. The call rests on the fitted dose curve; in most records, active means well fitted curve in the direction sought with a large enough effect; inconclusive means small, poorly fitted or top-dose-only effect, or effect the other way; inactive means no such curve, though single readings can be large or run the other way. Some of the results follow.

target: Cytochrome P450 3A4 (Homo sapiens) (UniProt P08684); assay: Cytochrome panel assay with activity outcomes; settings: recombinant CYP, pro-luciferin dealkylation, luminescence, p450-cyp3a4; series mostly up to 57.1 µM; activity, negative = inhibition: at the top concentration
On the % scale 0 is the no-effect control and ±100 the full control effect.

Cytochrome P450 3A4 (Homo sapiens), sequence (P08684 whole entry, looked up): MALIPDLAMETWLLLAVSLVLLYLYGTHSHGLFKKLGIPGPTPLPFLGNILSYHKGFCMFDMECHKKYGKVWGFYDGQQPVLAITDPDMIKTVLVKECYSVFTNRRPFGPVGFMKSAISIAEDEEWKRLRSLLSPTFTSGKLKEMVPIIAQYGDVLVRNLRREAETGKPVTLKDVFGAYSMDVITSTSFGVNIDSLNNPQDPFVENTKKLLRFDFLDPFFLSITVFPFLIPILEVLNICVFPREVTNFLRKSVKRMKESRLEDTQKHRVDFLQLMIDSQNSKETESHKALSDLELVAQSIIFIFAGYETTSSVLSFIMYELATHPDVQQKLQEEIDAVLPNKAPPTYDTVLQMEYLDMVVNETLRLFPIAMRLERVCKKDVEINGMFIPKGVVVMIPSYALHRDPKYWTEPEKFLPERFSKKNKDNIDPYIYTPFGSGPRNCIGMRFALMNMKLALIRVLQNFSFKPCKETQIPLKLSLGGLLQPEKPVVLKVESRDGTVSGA

activity, negative = inhibition, inactive:
C[N+](C)(C)c1ncnc2c1ncn2[C@@H]1CCCCO1 -9.49% [at 11.4 µM]
CCN(Cc1cc(Cl)cc(C)c1O)Cc1c(O)ccc2ccccc12 -15.9% [at 11.4 µM]
COc1cccc2c1OC1(C)CC2/C(=C(\C)O)C(=O)N1 (stereo not drawn) -3.38%
O=C(c1ccncc1)N1CCC2(CCN(Cc3nccs3)CC2)CC1 -16.3%
COCCSc1nnc(NC(=O)C(C)(C)C)s1 -12.7%
Nc1nc(-c2ccccc2)cc(-c2ccccc2O)n1 -4.62%
Brc1ccc(/C=C/C=N/Nc2nc3ccccc3s2)cc1 6.56%
CN(C)CCNc1ncnc2c1sc1nc(N3CCOCC3)c3c(c12)CC(C)(C)SC3 -10.7%
COc1cccc(/C=N/NC(=O)c2cc(-c3cccn3C)n[nH]2)c1 -9.54% [at 2.29 µM]
O=C(O)C[C@H](Cc1ccc2c(c1)OCO2)C(=O)O -6.76% [at 11.4 µM]
O=C(c1ccncc1)N1CCC2(CC1)CN(c1ccccc1)C2 -28.5%
C[C@H](NC[C@H](O)CP(=O)(O)Cc1ccccc1)c1ccc(Cl)c(Cl)c1 -13.6%
Cc1ccccc1-c1nc(NC2CCNCC2)c2ccccc2n1 -20.4%
FC(F)(F)c1ccccc1-c1nc(NC2CCNCC2)c2ccccc2n1 -4.54%
N[C@H](C(=O)O)C1[C@H](C(=O)O)[C@H]1C(=O)O (stereo partly drawn) -11.1%
CCCNC(=S)Nc1ccc(Br)cc1 -29.9%
COCC(=O)N1CCC2(CCN(Cc3ccccc3)CC2)CC1 -24.6%
CC(=O)N1CCC2(CCN(Cc3ccccc3)CC2)CC1 -7.61%
O=C(O)c1cc(-c2ccc3cc4c(cc3c2)OCO4)nc2ccccc12 -17.7% [at 11.4 µM]
C[C@H](Oc1ccccc1)C(=O)N[C@@H]1C(=O)N2[C@@H]1SC(C)(C)[C@@H]2C(=O)O 2.08% [at 25.6 µM]
CC(Oc1ccccc1)C(=O)Nc1nc2c(s1)C(=O)CC(C)(C)C2 (stereo not drawn) -14.5%
CCOc1c2ccc(C(=O)NCc3ccc4c(c3)OCO4)cc2nn1CC 14.3% [at 2.29 µM]
O=[N+]([O-])c1ccc2ncccc2c1CCc1c([N+](=O)[O-])ccc2ncccc12 -12.1% [at 11.4 µM]
Cc1nc2ccccn2c1/C(O)=C1\C(=O)C(=O)N(CCN2CCOCC2)C1c1cccnc1 (stereo not drawn) -19.1%
Cc1nc2c(C)cccn2c1/C(O)=C1\C(=O)C(=O)N(CCN2CCOCC2)C1c1cccs1 (stereo not drawn) -26.2%
Cc1cccc(CN(C)CCc2ccccn2)c1 -16.6%
C[N+](C)(N)Cc1csc(-c2ccc(Cl)cc2)n1 -0.841% [at 11.4 µM]
N=C1CCC[C@@H]1C(=S)SCCC(N)=O -30.7% [at 11.4 µM]
O=C(Nc1cc2c(oc1=O)CCCC2=O)c1ccc(Cl)cc1 -7.77%
Cc1cc(NC(=O)c2cc(C(C)C)on2)no1 -1.14%
C[C@@H]1CN2[C@H](c3ccc(Br)cc3)[C@H](C)CC[C@H]2C(=O)O1 -28.2% [at 11.4 µM]
O=C(Nc1cc(C(F)(F)F)ccc1N1CCCCC1)c1ccc(Br)o1 -26.6%
NS(=O)(=O)c1cc(C(=O)O)cc(N2CCCC2)c1Oc1ccccc1 -10.8% [at 25.6 µM]
c1ccc([C@H](CCN2CCCC2)c2ccccn2)cc1 -2.32% [at 11.4 µM]
CO[C@H]1COC(=O)[C@H]2CCCN2C(=O)[C@@H](C)COC(=O)C/C=C\[C@@H]1C -39.8% [at 11.4 µM]
CN1CCN(C(=O)c2ccc3c(=O)n4c(nc3c2)CCCCC4)CC1 -14.7%
O=c1c2ccccc2nc(-c2ccc(Br)cc2)n1Cc1ccccc1 -24.8%
COc1ccc(NC(=O)N2CC3(CCN(C(=O)c4cccn4C)CC3)C2)cc1 8.86%
Cn1cccc1C(=O)N1CCC2(CC1)CN(C(=O)Nc1ccccc1)C2 17.1%
COC(=O)N1CCC[C@@]2(CCN(C(=O)Nc3ccccc3)C2)C1 -17.2%
COc1ccc(C(=O)N2CCC3(CC2)CN(C(=O)Nc2ccccc2)C3)cc1 -7.5%
Cc1ccccc1C(=O)NC(C)c1ccc2c(c1)CCCC2 (stereo not drawn) -17.3%
CCc1cc2c(=O)n(-c3ccccc3)c(=S)[nH]c2s1 -18.8%
O=C1C=C(NCC2CCCO2)C2(CCCCC2)O1 (stereo not drawn) -10.6%
CCOc1nc(N=C(N)N)nc2c(C)cccc12 -12.8%
CC(C)OC(=O)/C(=C\C=C\c1ccccc1)NC(=O)c1ccccc1 14.2%
Cc1nn(C)c(Cl)c1NC(=O)OCc1ccc(F)cc1 -35.1%
Cc1ccccc1-c1cc(N(C)Cc2ccco2)ncn1 21.2%
COc1ccc(NC(=O)c2ccc3c(=O)n(Cc4ccco4)c(=S)[nH]c3c2)c(OC)c1 -27%
CSc1nc(C)cc(Nc2ccc(O)c(CN3CCOCC3)c2)n1 0.709% [at 11.4 µM]
O=[N+]([O-])c1ccc(N/N=C\c2cccn2-c2ccccc2)nc1 0.811% [at 2.29 µM]
Cc1ccnc(NC(=O)c2cccc(NC(=O)COc3ccccc3)c2)c1 -4.8% [at 2.29 µM]
CCS(=O)(=O)c1ccc2c(c1)N(S(C)(=O)=O)CC(C(=O)NCCOC)O2 (stereo not drawn) -7.69%
CCCN=C(N)NCCC[C@H](N)C(=O)O -7.85%
COc1ccc(C(=O)O/N=C/c2ccc(S(=O)c3ccc(Cl)cc3)nc2)cc1 (stereo not drawn) 7.76%

AC50, active:
CNc1cc(CSC)nc(SCc2ccc(Cl)c(Cl)c2)n1 5.01 µM
COc1cccc(-c2nccc(NCc3ccccc3OC)n2)c1 2.51 µM
COc1ccccc1CNc1nc(-c2ccc(N(C)C)cc2)nc2ccccc12 3.16 µM
O=C(Cc1c[nH]c2ccccc12)OCC(=O)c1ccccc1 22.4 µM
CCCn1c(N)c(C(=O)CSc2nc(C)cs2)c(=O)n(C)c1=O 6.31 µM
CC(C)Cn1c(C(C)C)nc([N+](=O)[O-])c1S(=O)(=O)c1ccc(F)cc1 4.47 µM
COc1ccc(C(=O)N2CCC[C@@]3(CCN(c4cccc(-c5ccccc5)c4)C3)C2)cc1 3.16 µM
O=C(NCC1COc2ccccc2O1)C1CCN(S(=O)(=O)c2cccc3nsnc23)CC1 (stereo not drawn) 20 µM
CCOC(=O)c1[nH]c2cc3c(cc2c1NC(=O)CN1CCc2ccccc2C1)OCO3 0.708 µM
CCCCOc1ccc(S(=O)(=O)Nc2cccnc2)cc1 2.51 µM
C/C(CC(=O)NCCCN1CCOCC1)=N\NC(=O)COc1ccc(Cl)cc1 15.8 µM
O=C1CC(SC(=Nc2ccccc2)Nc2ccccc2)C(=O)N1c1cccc(Cl)c1 (stereo not drawn) 11.2 µM
Cc1ccc2c(c1)N(CC(=O)NC1CCC(C)CC1)C(=O)CO2 (stereo not drawn) 7.08 µM
CS(=O)(=O)Nc1cccc(-c2nccc(Nc3ccc(F)cc3)n2)c1 10 µM
COc1ccc(OC)c2[nH]c(=O)c(CCNS(=O)(=O)c3ccc(C)cc3)cc12 7.94 µM
COc1ccc(-n2c(=O)c(C)nc3cncnc32)cc1 5.01 µM
CCCCCCOC(=O)C(C#N)c1nc2ccccc2nc1N1CCN(CC)CC1 (stereo not drawn) 28.2 µM
O=C(Nc1ccnc(-c2cccnc2)n1)c1cccc(Cl)c1Cl 4.47 µM
COC(=O)[C@@]1(Cc2ccc(F)cc2)[C@H]2c3cc(C(=O)N(C)C)n(CCCNc4ccc(C(F)(F)F)cc4Cl)c3C[C@H]2CN1C(=O)c1ccccc1 1.58 µM
N#C/C(=C\c1c[nH]c2ccccc12)C(=O)c1ccc(O)c(O)c1 7.94 µM
CS(=O)(=O)Nc1cccc(-c2cncnc2NCc2ccccc2)c1 0.631 µM
CCCC[C@H]1C[C@@H]1[C@@H]1N(P(=O)(c2ccccc2)c2ccccc2)[C@](CO)(c2ccccc2)CC12CC2 2 µM
COc1ccccc1CC(=N)N1C[C@@H]2C(=O)CCC(c3ccccc3)(c3ccccc3)[C@@H]2C1 3.16 µM
COc1ccc(S(=O)(=O)N2CCc3ccccc3C2)cc1OC 15.8 µM
Clc1ccc2c(c1)C(c1cccs1)=NNC(c1cccnc1)=N2 10 µM
O=C1c2ccccc2C(=O)N1CC1c2ccccc2CCN1S(=O)(=O)c1ccccc1 (stereo not drawn) 2 µM
CCc1nnc(NC(=O)C2Cc3ccccc3CN2S(=O)(=O)c2ccc(C)cc2)s1 (stereo not drawn) 6.31 µM
Cc1ccccc1-c1nc(NCc2cccnc2)c2ccccc2n1 0.501 µM
CCOC(=O)C(NC(=O)CC)(Nc1sc2c(c1C(=O)OC)CCN(C)C2)C(F)(F)F (stereo not drawn) 12.6 µM
Cc1cccc(C)c1NC(=O)/C(C#N)=C/c1cccs1 20 µM
COc1ccc(CC(=O)O/N=C(\N)Cc2ccc(OC)cc2)cc1 10 µM
Cc1cccc(CNc2ccnc(-c3ccccc3Cl)n2)c1 3.98 µM
CNc1nc(-c2ccc(N(C)C)cc2)nc2ccccc12 15.8 µM
CC(=O)Nc1ccc(S(=O)(=O)NC(CC(=O)NCCC2=CCCCC2)C(C)C)cc1 (stereo not drawn) 15.8 µM
O=C1C[C@@H](O)[C@@H](O)[C@H]2[C@@H]3C(=O)N(Cc4ccc5c(c4)OCO5)C(=O)[C@@H]3CC[C@H]12 3.98 µM
C/C(=N\Nc1ccc([N+](=O)[O-])cc1)c1cccc(N)c1 3.55 µM
O=C(c1nn(Cc2ccccc2)c(=O)c2ccccc12)N1CCN(C/C=C/c2ccccc2)CC1 2.24 µM
O=C(NCc1ccc2c(c1)OCO2)C1CC(=O)N(C2CCCC2)C1 (stereo not drawn) 4.47 µM
COc1ccc(CNc2ncnc3ccc(-c4ccccc4C#N)cc23)c(OC)c1 1 µM
COc1cc(-c2nc3ccccn3c2/N=C/c2ccccc2)ccc1O 7.08 µM
COc1cccc(Nc2ncc3nc(C)c(=O)n(CCC#N)c3n2)c1 12.6 µM
Cc1nn(Cc2c(F)c(F)c(F)c(F)c2F)c(C)c1NC(=O)c1c(-c2ccccc2)nn(-c2ccccc2)c1C 2.24 µM
CC(=O)c1ccc(-n2nnnc2SCC(=O)Nc2cccc(NC(=O)c3ccco3)c2)cc1 3.98 µM
